From PubChem BioAssay (NCATS)
Inconclusive results are not listed. Entries that show only a call come without a potency. Unmarked numbers belong to inactive results. Active and inactive are the calls of the source. Calls follow the shape of the dose curve; as a rule, active = well fitted curve in the direction sought with a large enough effect; inconclusive = small, poorly fitted or top-dose-only effect, or another doubt; inactive = no such curve, though single readings can be large; an effect the other way counts as inactive or inconclusive. Where a SMILES comes first, the peptide text is derived from it.

How the values were obtained:
[1] = Primary qHTS for inhibitors of nuclear receptor binding SET domain protein 2 (NSD2) in an isogenic RCH-ACV NSD2 p.E1099K mutant (9B) (AID 1645876)
[2] = Primary qHTS for inhibitors of nuclear receptor binding SET domain protein 2 (NSD2) in an RCH-ACV wild type WT cells (2C) (AID 1645877); also: potency is read from the fitted curve at half-maximal effect
Also: nearly all actives have a fitted effect of over 70% in size.

Question: Which Potency [1] does the source give for `C=CC1(C)CC2=CCC3C(C)(C(=O)O)CCCC3(C)C2CC1OC(C)=O` (stereo unspecified) here?
Answer: Its Potency is “inactive”.

Question: What about the Potency [2] of the same molecule?
Answer: The Potency was “inactive”.

Question: What does the source list for `COc1c(C)c2c(c(O)c1C/C=C(\C)CC/C=C(\C)CCC(=O)O)C(=O)OC2`?
Answer: Potency [1]: inactive; Potency [2]: inactive

Question: For `CC1NC(=O)CNC(=O)C(C(C)C)NC(=O)C2CCCN2C(=O)C(C(C)C)NC(=O)C(Cc2c[nH]c3ccccc23)NC1=O` (stereo unspecified) (cyclo(GAWVPV); configuration not given here), which Potency [1] is on record?
Answer: The Potency was “inactive”.

Question: And the Potency [2]?
Answer: Its Potency is “inactive”.

Question: Which Potency [1] does the source give for `C[C@@H]1CC[C@]2(C(=O)O[C@@H]3O[C@H](CO)[C@@H](O)[C@H](O)[C@H]3O)CC[C@]3(C)C(=CCC4[C@@]5(C)C[C@@H](O)[C@H](O)C(C)(C)C5CC[C@]43C)C2[C@]1(C)O` (stereo partly specified) here?
Answer: The Potency was “inactive”.

Question: What about the Potency [2] of the same molecule?
Answer: The Potency was “inactive”.

Question: What does the source list for `CCC1CC2C(C)=CC3CCCCC3C2(C)C2(OC(=O)C(C)(O)OC2=O)O1` (stereo unspecified)?
Answer: Potency [1]: inactive; Potency [2]: inactive

Question: Which results are given for `CC1(CO)CC[C@]2(C(=O)O[C@@H]3O[C@H](CO)[C@@H](O)[C@H](O)[C@H]3O)CC[C@]3(C)C(=CCC4[C@@]5(C)CC[C@H](O[C@@H]6O[C@H](C(=O)O)[C@@H](O)[C@H](O)[C@H]6O)C(C)(C)C5CC[C@]43C)C2C1` (stereo partly specified)?
Answer: outcome [1]: inactive [at 9.23 µM]; outcome [2]: inactive [at 9.23 µM]

Question: For `CC(=O)N[C@H]1CCN(c2ccc(C3=NOC(CN[S+](=O)([O-])C(C)C)C3)cc2F)C1` (stereo partly specified), which Potency [1] is on record?
Answer: The Potency was “inactive”.

Question: What about the Potency [2] of the same molecule?
Answer: The Potency was “inactive”.

Question: With `Cn1c(=O)c2nc(/C=C/c3cccc(Cl)c3)n(C)c2n(C)c1=O` as the molecule, how does the Potency [1] read?
Answer: Its Potency is “inactive”.

Question: What about the Potency [2] of the same molecule?
Answer: The Potency was “inactive”.

Question: For `CC1(C)O[C@@H]2C[C@H]3[C@@H]4CCC5=CC(=O)C=C[C@]5(C)[C@H]4[C@@H](O)C[C@]3(C)[C@]2(C(=O)CO)O1`, which Potency [1] is on record?
Answer: The Potency was “inactive”.

Question: What about the Potency [2] of the same molecule?
Answer: The Potency was 0.0468 µM (active).

Question: Which results are given for `CC(CCC1C(C(=O)O)=CC(=O)CC1(C)C)O[C@@H]1O[C@H](CO)[C@@H](O)[C@H](O)[C@H]1O` (stereo partly specified)?
Answer: Potency [1]: inactive; Potency [2]: inactive

Question: Which Potency [1] does the source give for `C[C@]1(OC(=O)/C=C/c2ccccc2)C[C@H](O)[C@]2(O)C=CO[C@@H](O[C@@H]3O[C@H](CO)[C@@H](O)[C@H](O)[C@H]3O)C12` (stereo partly specified) here?
Answer: Its Potency is “inactive”.

Question: What about the Potency [2] of the same molecule?
Answer: The Potency was “inactive”.

Question: Which Potency [1] does the source give for `N[C@H]1C[C@H]1c1ccc(-c2cccc(O)c2)cc1` here?
Answer: The Potency was “inactive”.

Question: And the Potency [2]?
Answer: The Potency was “inactive”.

Question: With `CC(=O)OCCC(C)CCC1C(C)(O)CCC2C(C)(C)CCCC21C` (stereo unspecified) as the molecule, how does the Potency [1] read?
Answer: Its Potency is “inactive”.

Question: And the Potency [2]?
Answer: Its Potency is “inactive”.

Question: With `CC(=O)O[C@H]1CC[C@@]2(CI)C(=CC[C@@H]3[C@@H]2CC[C@]2(C)[C@@H]([C@H](C)CCCC(C)C)CC[C@@H]32)C1` as the molecule, how does the activity change, negative = viability loss [1] read?
Answer: The activity change, negative = viability loss was -4.5% [at 9.23 µM].

Question: And the activity change, negative = cell killing [2]?
Answer: Its activity change, negative = cell killing is -14% [at 9.23 µM].

Question: For `C[C@@H]1C/C=C/C=C\C=C\C=C\[C@H](O[C@@H]2O[C@H](C)[C@@H](O)[C@H](N)[C@@H]2O)C[C@@H]2O[C@](O)(C[C@@H](O)C[C@H]3O[C@@H]3/C=C/C(=O)O1)C[C@H](O)[C@H]2C(=O)O`, which Potency [1] is on record?
Answer: The Potency was “inactive”.

Question: And the Potency [2]?
Answer: The Potency was “inactive”.

Question: Which Potency [1] does the source give for `CC1(C)CC[C@]2(C(=O)O[C@@H]3O[C@H](CO)[C@@H](O)[C@H](O)[C@H]3O)CC[C@]3(C)C(=CCC4[C@@]5(C)C[C@@H](O)[C@H](O)C(CO)(CO)C5CC[C@]43C)C2[C@@H]1O` (stereo partly specified) here?
Answer: Its Potency is “inactive”.

Question: And the Potency [2]?
Answer: Its Potency is “inactive”.

Question: What does the source list for `COC(=O)[C@@]1(C)CC[C@]2(C(=O)O[C@@H]3O[C@H](CO)[C@@H](O)[C@H](O)[C@H]3O)CC[C@]3(C)C(=CCC4[C@@]5(C)CC[C@H](O[C@@H]6O[C@H](C(=O)O)[C@@H](O)[C@H](O)[C@H]6O)C(C)(C)C5CC[C@]43C)[C@@H]2C1` (stereo partly specified)?
Answer: activity change, negative = viability loss [1]: -18.6% [at 9.23 µM]; activity change, negative = cell killing [2]: -26.4% [at 9.23 µM]

Question: With `C=C1[C@H]2CC[C@]3(O)[C@@](CC[C@@H]4[C@](C)(C(=O)O)CCC[C@]43C)(C2)[C@H]1OC(=O)/C(C)=C\C` as the molecule, how does the Potency [1] read?
Answer: Its Potency is “inactive”.

Question: And the Potency [2]?
Answer: Its Potency is “inactive”.

Question: For `CC(=O)OC(CSC1CCC(=O)OC(C)CCC(=O)C1)C(=O)O` (stereo unspecified), which Potency [1] is on record?
Answer: Its Potency is “inactive”.

Question: What about the Potency [2] of the same molecule?
Answer: Its Potency is “inactive”.

Question: What does the source list for `COc1cc2c(cc1O)C1(OC)Cc3ccc4c(c3C1N(C)CC2)OCO4` (stereo unspecified)?
Answer: Potency [1]: inactive; Potency [2]: inactive

Question: Which Potency [1] does the source give for `C=CC(C)(O)CO[C@@H]1O[C@H](CO)[C@@H](O)[C@H](O)[C@H]1O` (stereo partly specified) here?
Answer: The Potency was “inactive”.

Question: And the Potency [2]?
Answer: The Potency was “inactive”.

Question: Which Potency [1] does the source give for `CC(C)=CCC/C(C)=C/CC/C(C)=C/CC[C@]1(C)CCc2cc(O)cc(C)c2O1` here?
Answer: The Potency was “inactive”.

Question: What about the Potency [2] of the same molecule?
Answer: Its Potency is “inactive”.

Question: Which Potency [1] does the source give for `C[C@@H]1CC[C@]2(C(=O)O)CC[C@]3(C(=O)O)C(=CCC4[C@@]5(C)CC[C@H](O[C@@H]6O[C@@H](C)[C@H](O[C@@H]7O[C@H](CO)[C@@H](O)[C@H](O)[C@H]7O)[C@@H](O)[C@H]6O)C(C)(C)C5CC[C@]43C)C2[C@H]1C` (stereo partly specified) here?
Answer: The Potency was “inactive”.

Question: What about the Potency [2] of the same molecule?
Answer: Its Potency is “inactive”.
